Tau fibril ThT – inhibitors of human tau fibril formation, thioflavin T binding; P10636; recombinant tau K18 P301L, heparin-induced fibrillization, ThT fluorescence; Potency, µM (titrated, usually from 57.4 µM), usual class: inhibitors; 270,000 compounds, 2.1% hits; AID 1460; also: nearly all actives have a fitted effect of over 55% in size
Target sequence (P10636 561-689 P618L limits assumed): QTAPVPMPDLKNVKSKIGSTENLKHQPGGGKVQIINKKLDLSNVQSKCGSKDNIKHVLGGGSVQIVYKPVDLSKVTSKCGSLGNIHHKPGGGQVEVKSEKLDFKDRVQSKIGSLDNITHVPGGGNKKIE
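ThT emission at 510 nm, taken 1 hr after adding 30 uM dye, quantifies aggregates formed when 20 uM heparin acts on human tau K18 P301L for 6 hr at 37 C.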
Tau fluor counter – counter-screen for tau fibril formation inhibitors; 280,000 compounds, 0.93% hits; Potency, µM (top dose mostly 57.7 µM); tau K18 P301L (four-repeat tau fragment) Alexa594 fluorescence, heparin fibrillization; also: nearly all actives have a fitted effect of over 55% in size
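Human K18 P301L tau (15 uM unlabeled plus 0.24 uM Alexa 594-labeled, final) in 100 mM sodium acetate pH 7 was mixed with compound and 20 uM heparin and incubated 6 hr at 37 C.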
ALDH1A1 inh – ALDH1A1 (human) enzyme inhibition; P00352; Purified ALDH1A1, NADH fluorescence, propionaldehyde substrate; Potency, µM (series often up to 75.3 µM), hits mostly inhibitors; 220,000 compounds, 7.3% hits; AID 1030; active = well fitted inhibition curve with a large enough effect, not every such curve was filed as active; inconclusive = small, poorly fitted or top-dose-only effect, or another doubt; inactive = no such curve, though single readings can be large or run the other way
Tau fibril FP – blocks human tau fibril formation measured by polarization | Potency, µM (doses to about 57.7 µM), most hits filed as inhibitors | AID 1468 | K18 P301L tau heparin fibrillization, Alexa594 FP, 6 h | 280,000 compounds, 0.39% hits | P10636; also: nearly all actives have a fitted effect of over 55% in size
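K18 P301L tau (15 uM unlabeled/0.24 uM Alexa 594-labeled, final) + compound + heparin 20 uM final; 100 mM NaOAc pH 7; 6 hr 37 C; ThT 30 uM final added, 1 hr RT; FP ex 555/em 632 nm.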
NPSR antag – blocks cAMP signaling of the human neuropeptide S receptor; 220,000 compounds, 1% hits; Potency, µM (top dose mostly 38.3 µM), most hits filed as inhibitors; Q6W5P4; CHO-NPSR cells, cAMP TR-FRET, antagonist mode; AID 1461; also: nearly all actives have a fitted effect of over 50% in size
HPGD block – blocks human HPGD enzyme activity; P15428; purified HPGD, NADH fluorescence kinetic, PGE2 substrate; Potency, µM, usual class: inhibitors; 150,000 compounds, 4.3% hits; AID 894; active = well fitted inhibition curve with a large enough effect, not every such curve was filed as active; inconclusive = small, poorly fitted or top-dose-only effect, or another doubt; inactive = no such curve, though single readings can be large or run the other way
Target sequence (P15428 whole entry, looked up): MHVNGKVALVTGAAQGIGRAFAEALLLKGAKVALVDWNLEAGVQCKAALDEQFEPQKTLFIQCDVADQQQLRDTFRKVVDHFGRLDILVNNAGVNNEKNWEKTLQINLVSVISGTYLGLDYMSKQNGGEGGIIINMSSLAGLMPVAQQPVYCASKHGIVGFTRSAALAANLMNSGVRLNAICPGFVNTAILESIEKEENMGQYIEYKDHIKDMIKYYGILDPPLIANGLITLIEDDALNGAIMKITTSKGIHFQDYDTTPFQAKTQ
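NADH formation kinetics: reaction with 30 uM PGE2 and 1 mM NAD+ (final), 20 nM enzyme, Tris-HCl pH 8 with Tween 20, after 15 min compound preincubation at room temperature. Fluorescence change, last versus first of five reads.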
Of the large screens only hits and unclear results are named; the others gave an inactive call; ! = not active in a repeat; [ ] = remark or other dose. Rows were chosen to be rich in hits. Some 9.5% of all compounds tested hit in one or more screens of this group. Unless noted, calls follow the shape of the dose curve; as a rule, active = well fitted curve in the direction sought with a large enough effect; inconclusive = small, poorly fitted or top-dose-only effect, or another doubt; inactive = no such curve, though single readings can be large; an effect the other way counts as inactive or inconclusive.

O=C(NCc1ccc2c(c1)CCN2C(=O)c1ccccc1)c1cc2ccccc2[nH]1	Tau fibril FP inconclusive (no result: ALDH1A1 inh, NPSR antag, HPGD block)
CCc1nc(SCc2ccc(F)cc2)n[nH]1	none (no result: HPGD block)
CCOC(=O)c1cccc(N/C=C/C(=O)c2ccc(OC)c(OC)c2)c1	Tau fibril ThT inconclusive, Tau fluor counter inconclusive, ALDH1A1 inh inconclusive
CC1=C(C(=O)Nc2ccccc2)C(c2ccco2)C(C#N)=C(SCC(=O)OC(C)C)N1 (stereo unspecified)	Tau fibril ThT inconclusive, ALDH1A1 inh inconclusive, NPSR antag inconclusive
CCn1c(O)c(N=Nc2ccc(Cl)c(C(=O)O)c2)c2ccccc21	Tau fibril ThT 4.5µM (no result: ALDH1A1 inh, HPGD block)
COc1cc(C(=S)N2CCN(c3cccc(Cl)c3)CC2)ccc1O	Tau fibril ThT inconclusive, Tau fluor counter inconclusive, ALDH1A1 inh 3.55µM, Tau fibril FP inconclusive (no result: HPGD block)
O=C(/C(=C/O)N=Nc1ccccc1)c1ccc(Cl)cc1	Tau fibril ThT inconclusive, ALDH1A1 inh inconclusive, NPSR antag inconclusive (no result: HPGD block)
C=CCn1c(SCc2cc([N+](=O)[O-])cc3c2OCOC3)nc2cc(C(=O)O)ccc2c1=O	Tau fibril ThT inconclusive, ALDH1A1 inh 10µM, NPSR antag inconclusive (no result: HPGD block)
COc1ccc(OC)c(C2CC(=O)NC(SC)=C2C#N)c1 (stereo unspecified)	none
CCOC(=O)C(=O)/C(=C\N(C)C)c1onc(-c2c(Cl)cccc2Cl)c1C(=O)OC	HPGD block 14µM
COc1ccc(S(=O)(=O)Nc2ccc3c(c2)N(C(C)=O)CCC3)cc1F	none (no result: ALDH1A1 inh, NPSR antag, HPGD block)
Cc1ccc(CNC(=O)CCCNS(=O)(=O)c2cccc3nonc23)cc1	ALDH1A1 inh 7.1µM
COc1ccc2c(c1)C(=NO)c1cc(OC)ccc1-2	Tau fibril ThT 0.71µM, Tau fluor counter inconclusive, ALDH1A1 inh inconclusive
CC(=O)c1ccc(NC(=S)N2CCN(c3cccc(Cl)c3)CC2)cc1	none (no result: HPGD block)
CC(C)C[C@@H](CC(=O)N[C@@H](CCC(=O)O)CC(=O)O)NC(=O)[C@@H]1CCCC[C@H]1NC(=O)C[C@H](CCCN)NC(=O)C[C@H](Cc1c[nH]c2ccccc12)NC(=O)[C@@H]1CNCC[C@H]1N	ALDH1A1 inh inconclusive (no result: NPSR antag)
O=C1NC(=S)S/C1=C\c1cc2ccccc2nc1N1CCCCC1	Tau fibril ThT 14.1µM, Tau fluor counter inconclusive (no result: ALDH1A1 inh, HPGD block)
COc1ccc(C2C(=O)c3ccccc3C2=O)cc1OC	NPSR antag 13µM (no result: HPGD block)
O=C(Cn1c(SCCOc2ccccc2Cl)nc2ccccc21)N1CCCCC1	none (no result: ALDH1A1 inh, NPSR antag, HPGD block)
COc1cccc2sc(N3CCN(c4nc5ccccc5s4)CC3)nc12	ALDH1A1 inh 14µM (no result: HPGD block)
CC(C)=NO[C@@H](C)c1cn([C@@H]2COC[C@@H]2O)nn1	none (no result: NPSR antag, HPGD block)
COc1ccc(NS(=O)(=O)c2ccc(O)c(C(=O)OCC(=O)Nc3ccc4c(c3)OCCO4)c2)cc1	ALDH1A1 inh 22µM, HPGD block inconclusive
C=CCc1ccccc1OCC(O)CNC (stereo unspecified)	ALDH1A1 inh 22.4µM
CC1(C)CC(=O)C(C(c2ccc(F)cc2)C2C(=O)CC(C)(C)CC2=O)C(=O)C1	ALDH1A1 inh inconclusive
COC(=O)c1c(NC(=O)CC2SC(N)=NC2=O)sc2c1CCCC2 (stereo unspecified)	ALDH1A1 inh 25µM
CC1CCN(S(=O)(=O)c2ccc3c(ccc(=O)n3CC(=O)NCc3ccccc3Cl)c2)CC1	none (no result: ALDH1A1 inh, NPSR antag, HPGD block)
N#Cc1sc2nc(N3CCCCC3)c3c(c2c1N)CCCC3	Tau fibril ThT inconclusive, Tau fluor counter 16µM[quencher], ALDH1A1 inh inconclusive, NPSR antag inconclusive, HPGD block inconclusive
Cc1ccccc1OCCc1c(C)[nH]c(=S)[nH]c1=O	ALDH1A1 inh 20µM (no result: HPGD block)
CC(CCc1ccccc1)NC(=O)c1cccs1 (stereo unspecified)	HPGD block inconclusive
CC1CCc2nn(CC(=O)NC3CCCC(C)C3C)cc2C1 (stereo unspecified)	NPSR antag inconclusive, HPGD block 14µM
Cc1[nH][nH]c(=O)c1[C@@H](c1ccccc1[N+](=O)[O-])C(C#N)C#N	Tau fibril ThT inconclusive, ALDH1A1 inh 25.1µM (no result: HPGD block)
N#Cc1ccc(C(=O)CSc2nnc(-c3ccc(C(F)(F)F)cn3)s2)cc1	ALDH1A1 inh 35µM (no result: HPGD block)
CCOC(=O)c1ccc(-n2c(CN3CCC(C(N)=O)CC3)nc3ccc([N+](=O)[O-])cc3c2=O)cc1	Tau fibril ThT inconclusive, Tau fluor counter inconclusive, ALDH1A1 inh 8.91µM (no result: HPGD block)
COc1ccc(-c2nc3ccc(C)cn3c2Nc2ccc3c(c2)OCO3)cc1	Tau fibril ThT inconclusive, Tau fluor counter inconclusive (no result: ALDH1A1 inh, NPSR antag, HPGD block)
Fc1ccc(OCc2nnc(SCCN3CCOCC3)o2)cc1	HPGD block 22µM
COC(=O)N1C2=C(c3ccccc3[C@@H]1CC(=O)Nc1ccc3ccc4cccc5ccc1c3c45)[C@@H]1C(=O)N(c3ccccc3)C(=O)[C@@H]1[C@H](C)C2	HPGD block inconclusive (no result: NPSR antag)
N#CC(=C=[N-])c1nc2ccccc2nc1-[n+]1cccc(NC(=O)c2ccccc2)c1	Tau fibril ThT inconclusive, Tau fluor counter inconclusive, ALDH1A1 inh 14µM! (no result: HPGD block)
CCOC(=O)C1=C(CSc2nc3c(cc2C#N)CN(C)CC3)OC(N)=C(C#N)C1c1ccc(F)cc1 (stereo unspecified)	Tau fibril ThT 15.8µM, Tau fluor counter inconclusive, ALDH1A1 inh inconclusive, Tau fibril FP inconclusive
Cc1c(C(=O)COC(C)(C)C)[nH]c2ccccc12	ALDH1A1 inh 6.3µM, Tau fibril FP inconclusive, HPGD block 4.5µM
COc1ccc(CCC(=O)Nc2c(C)n(C)n(-c3ccccc3)c2=O)cc1	none (no result: HPGD block)
O=C(CSc1ncn(-c2ccccc2)n1)N1CCN(c2ccccc2)CC1	ALDH1A1 inh 14µM, HPGD block 28µM
